Reference: PubChem BioAssay AID2401 (Southern Research Specialized Biocontainment Screening …, 2010)
The campaign covered roughly 2,200 compounds. About 530 (24%) were called active.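 How the source made its calls: active means inhibition above a set limit at one or more concentrations of the dose series; inactive means inhibition under that limit at every dose.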 Only a sample is shown. Results with a measured potency or affinity are listed apart.

Test: S. Typhimurium nonspecific reporter signal inhibition – Salmonella Typhimurium, GFP fluorescence, counter-screen for PhoP regulon inhibitor project, dose response (AID 2401);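 further: S. typhimurium with Mg-insensitive nmpC-GFP reporter grown at 10 µM Mg2+; drop in reporter fluorescence reflects general culture growth inhibition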
Conditions: 4 h; series mostly up to 150 µM

Row | SMILES | outcome
1 | O=S(=O)(Nc1ccc2c(c1)nc1n2CCN(Cc2ccccc2)C1)c1ccc(Cl)cc1 | inactive
2 | Nc1cccc(-c2nc3ccc(N)cc3s2)c1 | inactive
3 | O=C(NCc1ccco1)c1ccc(Br)s1 | inactive
4 | Cn1c(=N)n(CC(=O)c2ccc(Br)s2)c2ccccc21 | inactive
5 | O=C(Nc1cccn(Cc2c(Cl)cccc2Cl)c1=O)c1ccccc1Cl | inactive
6 | Clc1ccc(OCCn2cnc3ccccc32)cc1 | inactive
7 | COc1ccc(C(=O)C(CO)Oc2ccccc2OC)cc1OC (configuration not stated) | inactive
8 | S=C(Nc1ccccc1)Nc1nc2ccccc2n1CCOc1ccc(Cl)cc1 | inactive
9 | Cc1cccc(OCCCSc2nc3ccc(C)cc3[nH]2)c1 | inactive
10 | CCCCCCOC(=O)Sc1nc2ccccc2o1 | inactive
11 | COc1ccccc1OCc1ccc(C(=O)N2CCN(C(=O)c3ccco3)CC2)cc1 | inactive
12 | COc1ccc(/C=C/C(=O)O)cc1COc1cccc(C)c1 | inactive
13 | COc1ccccc1NC(=S)NNC(=O)c1c(Cl)c(C)nn1C | inactive
14 | Cc1ccc(Nc2nc(CSc3nnc(-c4cccnc4)n3-c3ccccc3F)cs2)cc1 | inactive
15 | O=C(c1cccc(S(=O)(=O)N2CCOCC2)c1)N1CCCC1 | inactive
16 | O=C(c1ccccc1)N1CCSC1=S | inactive
17 | Cn1c(-c2ccc3nc(N)sc3c2)nc2cc(N)ccc21 | inactive
18 | Nc1ccc(Nc2ccccc2N)cc1 | inactive
19 | Cc1cc2c(c(=O)n1C)C(Cc1ccccc1)C(C#N)=C(N)O2 (configuration not stated) | inactive
20 | O=C(CSc1nc2[nH]ncc2c(=O)[nH]1)N1CCCCC1 | inactive
21 | C=CCNC(=S)NNC(=O)c1cccn(Cc2ccc(Cl)cc2)c1=O | inactive
22 | COc1ccc(-c2cc(N3CCCC3)n3ncnc3n2)cc1 | inactive
23 | COC(=O)Cn1c(C)nc2ccccc21 | inactive
24 | Cc1ccc(OCc2nc3ccccc3[nH]2)cc1 | inactive

Row | SMILES | outcome
25 | COc1ccc(OCCSc2nnc3sc4ccccc4n23)cc1 | inactive
26 | CNc1ncc(Cc2ccccc2)s1 | inactive
27 | CCn1c(SCc2ccc(F)cc2)nnc1C1CCN(S(=O)(=O)c2ccc(OC)cc2)CC1 | inactive
28 | O=C1CC(c2ccco2)CC(O)=C1C=Nc1cc(Cl)cc(Cl)c1 (configuration not stated) | inactive
29 | c1csc(C2Nc3ccccc3-c3nc4ccccc4n32)c1 (configuration not stated) | inactive
30 | C=CCOc1ccc(Br)cc1/C=N/O | inactive
31 | O=C(Cc1cn2ccsc2n1)Nc1ccccc1Oc1ccccc1 | inactive
32 | CCn1c2ccccc2c2cc(N)ccc21 | inactive
33 | CC(C)(C)c1ccc(C(=O)Nc2ccc(C=C(C#N)C#N)cc2)cc1 | inactive
34 | C=CCNC(=O)CC(=O)N/N=C/c1ccc(C(=O)OC)cc1 | inactive
35 | Cc1[nH]nc2c1C(c1cc(Br)cs1)C(C#N)=C(N)O2 (configuration not stated) | inactive
36 | Cc1cc(C)cc(-n2nc(C)cc2N)c1 | inactive
37 | N#CC(CC(=O)c1ccc(F)cc1)c1ccc2c(c1)OCO2 (configuration not stated) | inactive
38 | O=c1[nH]c2ccccc2n1C1=CCCC1 | inactive
39 | CCn1c(Cc2c(C)[nH]c3ccccc23)n[nH]c1=S | inactive
40 | c1ccc2c3c([nH]c2c1)-c1[nH]ncc1CC3 | inactive
41 | Nc1c(C(=O)NCCc2ccc(Cl)cc2)sc2ccc(S(=O)(=O)N3CCCCC3)cc12 | inactive
42 | CSc1cccc(NC(=O)c2ccco2)c1 | inactive
43 | CC1N(C)c2cc(NC(=O)c3ccco3)ccc2C1(C)C (configuration not stated) | inactive
44 | Cc1oc(CC(C)C)c(CN2CCCC2)c1C(=O)O | inactive
45 | COc1ccc2c(c1)[nH]c1c(N3CCN(Cc4ccc5c(c4)OCO5)CC3)ncnc12 | inactive
46 | Cc1[nH]n(-c2ncc(-c3ccc(Cl)cc3)s2)c(=O)c1C(c1ccc(Cl)cc1)C(C#N)C#N (configuration not stated) | inactive
47 | CCN(C(C)=O)c1nc(CSc2nnc(NC(C)C)s2)cs1 | inactive
48 | c1ccc2[nH]c(CSc3nccs3)nc2c1 | inactive

Row | SMILES | outcome
49 | Cc1ccccc1OCC(=O)N/N=C/c1ccco1 | inactive
50 | S=c1[nH]nc(Cc2cccc3ccccc23)o1 | inactive
51 | CC(=O)c1cccc(NC(=O)NCc2ccco2)c1 | inactive
52 | Cc1ccc(NC(=O)c2cc(S(=O)(=O)N3CCC4(CC3)OCCO4)ccc2F)cc1 | inactive
53 | O=C(c1cn(-c2ccccc2)nc1-c1cccnc1)N1CCCCC1 | inactive
54 | CC(=O)N1CCC(N(CCN2CCOCC2)C(=S)Nc2cccc(C)c2C)CC1 | inactive
55 | Cc1c(Cl)cccc1NC(=O)CSCC(N)=O | inactive
56 | COc1cc(C2Nc3cccc4cccc(c34)N2)cc(OC)c1OC(C)=O | inactive
57 | CC(=O)Oc1c2occc2cc2ccc(=O)oc12 | inactive
58 | Cc1ccc2c(c1)cc(CN(Cc1ccc3c(c1)OCO3)C(=O)c1cnccn1)c1nnnn12 | inactive
59 | CSc1ccc(C(=O)/C=C/c2ccc(N)cc2)cc1 | inactive
60 | Cc1cccc(NC(=O)c2cc(N3C(=O)CCC3=O)ccc2Cl)n1 | inactive
61 | Cc1ccccc1-n1c(C)cc(/C=N/Nc2ccc([N+](=O)[O-])cn2)c1C | inactive
62 | Cc1ccc([N+](=O)[O-])cc1NC(=S)NC(=O)C(C)(C)C | inactive
63 | CN(CCO)c1cc(Sc2nc3ccccc3s2)c2nonc2c1[N+](=O)[O-] | inactive
64 | O=C(CSCc1ccccc1)N/N=C/c1ccccc1OCc1ccccc1 | inactive
65 | O=C(CSc1n[nH]c(=O)[nH]c1=O)N/N=C/c1ccccc1 | inactive
66 | Cc1cc([N+](=O)[O-])ccc1NC(=O)Cc1ccc(F)cc1 | inactive
67 | O=C(CSc1nc2ccccc2s1)Nc1ccc(N2CCOCC2)c(Cl)c1 | inactive
68 | COc1ccc(-n2ncc(S(=O)(=O)c3ccccc3)c2-c2ccc(Cl)cc2)cc1 | inactive
69 | COc1ccc(Cl)cc1C(=O)Nc1ccc(NC(=O)c2ccco2)cc1 | inactive
70 | O=C(Nc1cccc(Cl)c1)C1C2CCC3C(CCC21)C3(Cl)Cl (configuration not stated) | inactive
71 | COc1cccc(-n2c(N)c(C(=O)Nc3c(C)n(C)n(-c4ccccc4)c3=O)c3nc4ccccc4nc32)c1 | inactive
72 | COc1ccc(N2C(=O)CC(Sc3nc(C)c4c(n3)CCCC4)C2=O)cc1 (configuration not stated) | inactive

Row | SMILES | outcome
73 | COc1ccc(-c2cnn3c(N)c(S(=O)(=O)C(C)(C)C)cnc23)cc1 | inactive
74 | Cc1ccc2nc(NNC(=O)c3ccc(S(=O)(=O)N4CCc5ccccc5C4)cc3)sc2c1 | inactive
75 | O=C(/C=C/c1ccc2c(c1)OCO2)N1CCN(c2ccccc2F)CC1 | inactive
76 | COc1ccc(C(C)C)cc1S(=O)(=O)Nc1ccc(Cl)cn1 | inactive
77 | O=C(Nc1cnc2ccccc2c1)N1CCOCC1 | inactive
78 | CN(C)S(=O)(=O)Nc1ccc(C(=O)O)cc1 | inactive
79 | c1ccc2c(C3=NNC(=NC4CCCCC4)SC3)c[nH]c2c1 | inactive
80 | O=C(CSc1nc2ccccc2o1)Nc1ccc(N2CCOCC2)cc1 | inactive
81 | CNc1nnc(-c2cccc(N(C)C)c2)s1 | inactive
82 | O=S(=O)(c1ccccc1)N(CC(O)Cn1c2ccccc2c2ccccc21)c1ccccc1 (configuration not stated) | inactive
83 | CCCn1c(NCCO)nc2ccccc21 | inactive
84 | COC(=O)C(CCSC)NC(=O)c1cccc([N+](=O)[O-])c1 (configuration not stated) | inactive
85 | Cc1ccc(CNC(=O)C2CCCN(S(=O)(=O)c3c(C)noc3C)C2)cc1 (configuration not stated) | inactive
86 | Cn1cccc1C(=O)OCc1csc(-c2ccccc2)n1 | inactive
87 | Nc1ccc(C(=O)OCc2nc3ccccc3[nH]2)cc1 | inactive
88 | Cc1ccc(C)n1-c1cc([N+](=O)[O-])ccc1-n1ccnc1 | inactive
89 | Cc1cc(-c2csc(NC(=O)c3ccccc3C(F)(F)F)n2)c(C)n1Cc1ccccc1 | inactive
90 | Cc1nc(NCc2ccc3c(c2)OCO3)c2oc3ccccc3c2n1 | inactive
91 | Cc1scc(C(=O)O)c1-c1c(C(=O)O)csc1C | inactive
92 | O=[N+]([O-])c1ccccc1/C=N/N1CCN(c2ccncc2S(=O)(=O)N2CCCCC2)CC1 | inactive
93 | CCOc1ccc(C(=O)NC(=S)Nc2ccc(N3CCCCC3)cc2)cc1[N+](=O)[O-] | inactive
94 | CCOc1ccc(CSC(=N)N)cc1[N+](=O)[O-] | inactive
95 | CCOc1ccc(C(=O)Nc2ccccc2CC)cc1[N+](=O)[O-] | inactive
96 | COc1nc(-c2ccccc2)ccc1-c1noc(C)n1 | inactive

Row | SMILES | outcome
97 | CCCc1cc(N2CCN(c3ccccn3)CC2)n2nc(C)c(-c3ccccc3)c2n1 | inactive
98 | CCc1ccc(CNc2ccc(O)cc2)cc1 | inactive
99 | Nc1nc(N)nc(-c2ccccc2)n1 | inactive
100 | CCn1c2ccccc2c2nnc(SCC(=O)Nc3ccc4c(c3)OCO4)nc21 | inactive
101 | CCn1c2ccccc2c2cc(NC(=O)COc3ccccc3)ccc21 | inactive
102 | CCn1cc(C(=O)O)c(=O)c2cnc(N3CCN(C(=S)NC(=O)c4ccc(Cl)cc4)CC3)nc21 | inactive
103 | CCn1cc(C(=O)OCC(=O)Nc2ccc(S(=O)(=O)N3CCCC3)cc2)c(=O)c2ccc(C)nc21 | inactive
104 | Cc1ccc(NC(=O)C(=O)NCCOc2ccccc2Cl)cc1 | inactive
105 | O=C1CC(c2ccccc2)n2nc(NC(=O)c3ccccc3)nc2N1 (configuration not stated) | inactive
106 | Cc1ccccc1NC(=O)c1ccc(-n2cncn2)nc1 | inactive
107 | Nc1cc(N)nc(SCC(=O)Nc2ccc3c(c2)OCCCO3)n1 | inactive
108 | Cc1nn(-c2ccc(Cl)cc2)c2[nH]c(=O)c(CNCc3ccc4c(c3)OCO4)cc12 | inactive
109 | CCCSc1nc(N2CCCC2)c2c(c1C#N)CC(C)(C)OC2 | inactive
110 | O=C(CCn1nnc(-c2cccs2)n1)NCc1ccccc1Cl | inactive
111 | Nc1scc(-c2ccncc2)c1Cl | inactive
112 | CN(C)c1ccnc(-n2cccc2/C=N/OCc2ccccc2)c1C#N | inactive
113 | CCOC(=O)N1CCN(C(=O)c2cn(CC(C)C)c(=O)c3c2c2ccccc2n3C)CC1 | inactive
114 | CCOC(=O)c1cn(CC)c2cc(N3CCOCC3)c(F)cc2c1=O | inactive
115 | Cc1cc(C)c2nc(NNC(=O)c3ccc(S(=O)(=O)N4CCc5ccccc5C4)cc3)sc2c1 | inactive
116 | Cc1ccc2nc(SCCCCOc3ccccc3)[nH]c2c1 | inactive
117 | CN(c1ccccc1)S(=O)(=O)c1cc(C(=O)Nc2nc3ccccc3[nH]2)ccc1Cl | inactive
